The text below walks through data of the antibiotic and cytotoxicity screens of Wong et al. (2023).

Out of some 39,000 compounds screened, about 3,300 (8.5%) were called active. For the sample, actives were picked, then their nearest neighbours and some compounds at random.

This assay has as its system HepG2. The assay is described as follows: cytotoxicity call (relative viability < 0.9). Conditions: 10 µM.
With `CCCC(=O)c1c(O)[nH]c(=O)[nH]c1=O`, the cytotoxicity call was “inactive”.

With `COc1ccc2c(c1OC)C(=O)OC2C1c2cc3c(cc2CCN1C)OCO3` (centres undefined), the cytotoxicity call was “inactive”.

As for `CN(C)[C@@H]1C(=O)[C@@H](C(N)=O)C(=O)[C@@]2(O)C(=O)[C@H]3C(=O)c4c(O)ccc(Cl)c4[C@@](C)(O)[C@H]3C[C@@H]12`, the cytotoxicity call was “inactive”.

`O=[N+]([O-])C(Br)(CO)CO` [listing 1 of 2 here]: the cytotoxicity call is “active”.

Regarding `CC(C)(C)[C@]1(O)C[C@@H]2OC(=O)C[C@]23C(=O)O[C@@H]2OC(=O)[C@H](O)[C@]231`, the cytotoxicity call is “inactive”.

Consider `N[C@@]1(C(=O)O)CC[C@H](C(=O)O)C1`, for which the cytotoxicity call is “inactive”.

As to `N#C[C@H]1NCc2cnnn2-c2ccccc21`, the cytotoxicity call was “inactive”.

Regarding `c1nc(N2CCN3CCC[C@H]3C2)c2[nH]cnc2n1`, the cytotoxicity call is “inactive”.

Consider `Cc1cc[n+](C)cc1`, for which the cytotoxicity call was “inactive”.

On to `CN1C(=O)[C@@]23C[C@]4([C@@]56C[C@]78SS[C@](CO)(C(=O)N7[C@@H]5Nc5ccccc56)N(C)C8=O)c5ccccc5N[C@H]4N2C(=O)[C@@]1(CO)SS3`, for which the cytotoxicity call was “active”.

Turning to `CN1C[C@H]2CON[C@@H]2C1`, the cytotoxicity call was “inactive”.

Regarding `C[C@@H]1C(=O)NC[C@H]2CN(CC3CC3)C[C@@H]21`, the cytotoxicity call is “inactive”.

In the case of `C[C@@]1(O)[C@H](O)[C@@H](CO)O[C@H]1n1ccc2c(N)ncnc21`, the cytotoxicity call is “inactive”.

`C[C@H](CO)N1C[C@H](C)[C@H](CN(C)C(=O)Oc2cccc3ccccc23)OCc2cnnn2CCCC1=O`: the cytotoxicity call is “inactive”.

As for `CN1CCCCC1c1ccc(-c2cccnc2)nc1.Cl` (centres undefined), the cytotoxicity call is “inactive”.

`Oc1ccc(Cl)cc1`: the cytotoxicity call was “inactive”.

Consider `C1CCN2C(C3N4CCCCN34)N2C1` (centres undefined), for which the cytotoxicity call was “inactive”.

For the compound `OCc1ccco1`, the cytotoxicity call is “inactive”.

With `Cc1cc(C(=O)N2CC[C@H]3[C@@H]2CCN3C)no1`, the cytotoxicity call was “inactive”.

Consider `NNc1ccn([C@@H]2O[C@H](CO)[C@@H](O)[C@H]2O)c(=O)n1`, for which the cytotoxicity call was “inactive”.

On to `CC(C)c1cccc2c1OCC[C@H](N)[C@@H]2O`, for which the cytotoxicity call is “inactive”.

`CC1(C)NN1CCCN1NC1(C)C` (centres undefined): the cytotoxicity call was “inactive”.

In the case of `NC(=O)c1cc([N+](=O)[O-])cc([N+](=O)[O-])c1` [listing 2 of 2 here], the cytotoxicity call was “inactive”.

With `Cc1ccc(CC2(N)CC2)cc1`, the cytotoxicity call is “inactive”.

Take `Br.COC(=O)C1=CCCN(C)C1`: the cytotoxicity call is “active”.

For the compound `O=S(=O)(N[C@H]1CCO[C@]2(CCNC2)C1)C1CC1`, the cytotoxicity call is “inactive”.

For `N#[N+]CC(=O)OC[C@H](N)C(=O)O`, the cytotoxicity call is “inactive”.

As for `CC(C)C[C@@H](N)C1(c2ccc(Cl)cc2)CCC1`, the cytotoxicity call is “inactive”.

As for `C[C@]12C(=O)OC(=O)[C@]1(C)[C@H]1CC[C@H]2O1`, the cytotoxicity call was “active”.

For `CC(=O)OC1CC2(C)C(c3ccoc3)CC3OC32C2(C)C(=O)C(O)=C3C(C)(C)C(=O)C=CC3(C)C12` (centres undefined), the cytotoxicity call was “active”.

With `COc1cc(OC)c(OC)cc1C=O`, the cytotoxicity call is “active”.

In the case of `CCOC1OC2OC3(C)CCC4C(C)CCC(C1C)C24OO3` (centres undefined), the cytotoxicity call is “active”.

`CC(=O)[O][Cd][O]C(C)=O`: the cytotoxicity call was “inactive”.

`O=c1cccc2n1C[C@@H]1CNC[C@H]2C1`: the cytotoxicity call is “inactive”.

On to `C[C@@]12C(=O)OC(=O)[C@]1(C)[C@H]1CC[C@@H]2O1`, for which the cytotoxicity call is “active”.

As for `CCOCC(=O)N1C[C@H]2CNC[C@H]2C1`, the cytotoxicity call is “inactive”.

Turning to `CCCCCCCCCCCCCCCC[n+]1ccccc1.[Cl-]`, the cytotoxicity call is “active”.

Turning to `CN(CCC[C@@H](O)c1cccnc1)[NH2+][O-]`, the cytotoxicity call is “inactive”.

As to `C[C@H](O)[C@@]12[C@H]3CC=C[C@@H]1N2CC3` (some centres undefined), the cytotoxicity call was “inactive”.

As to `COc1ccc(N=[N+]=[N-])cc1`, the cytotoxicity call is “inactive”.

With `CC(C)N1CCO[C@H]2CN(C(=O)N(C)C)C[C@@H]21`, the cytotoxicity call was “inactive”.

For `CCCC[C@@H](C)[C@@H](OC(=O)C[C@@H](CC(=O)O)C(=O)O)[C@H](C[C@@H](C)C[C@H](O)CCCC[C@@H](O)C[C@H](O)[C@H](C)N)OC(=O)C[C@@H](CC(=O)O)C(=O)O`, the cytotoxicity call was “inactive”.

For the compound `C[C@@H]1CN([C@@H](C)CO)C(=O)c2c(c3ccccc3n2C)-c2ccccc2CO[C@@H]1CN(C)C(=O)Oc1ccccc1`, the cytotoxicity call was “inactive”.

Consider `COC(=O)[C@@H]1[C@@H](CO)[C@@H]2Cn3c(cccc3=O)[C@H]1N2C(=O)C1CC1`, for which the cytotoxicity call is “inactive”.

For the compound `CC(=O)Nc1cc([As](=O)(O)O)ccc1O`, the cytotoxicity call was “inactive”.

On to `Cc1ccc2c(CCN)c(C)n(C)c2c1`, for which the cytotoxicity call was “active”.

Take `CCCC12CNCC(C)(CNC1)C2=O`: the cytotoxicity call was “inactive”.

For `NCCc1cccc(O)c1`, the cytotoxicity call is “inactive”.

Consider `Cc1cccnc1N1CCNCC1`, for which the cytotoxicity call was “inactive”.

As to `CS(=O)(=O)C1C[C@H]2CC[C@@H](C1)N2` (some centres undefined), the cytotoxicity call is “inactive”.

On to `C/C=C(\C)C(=O)O[C@H]1C[C@@H](OC(C)=O)[C@@]2(C(=O)OC)CO[C@H]3[C@@H](O)[C@@](C)([C@]45O[C@@]4(C)[C@H]4C[C@@H]5O[C@H]5OC=C[C@@]54O)[C@H]4[C@]1(CO[C@]4(O)C(=O)OC)[C@@H]32`, for which the cytotoxicity call is “inactive”.

Turning to `C[C@@H](N)Cc1c[nH]c2ccc(O)cc12`, the cytotoxicity call was “inactive”.

As to `CC=C1CC(C)C(O)(CO)C(=O)OCC2=CCN3CCC(OC1=O)C23` (centres undefined), the cytotoxicity call is “inactive”.

On to `NC[C@@H]1CCCN2CCCC[C@H]12`, for which the cytotoxicity call was “inactive”.

As for `O=C1NC2(CCNCC2)C[C@@H]1c1ccncc1`, the cytotoxicity call was “inactive”.

As for `CC(C)c1csc(CCN)n1`, the cytotoxicity call was “inactive”.

Turning to `CN(C)C(=O)CN1CCN(C)C(=O)[C@]12CCN(c1ncccn1)C2`, the cytotoxicity call is “inactive”.

Take `O=C(O)C(Cl)Cl.[NaH]`: the cytotoxicity call was “inactive”.

Take `CNc1ccccc1C(=O)O`: the cytotoxicity call is “inactive”.

In the case of `O=C1COC2(CNC2)CN1`, the cytotoxicity call was “inactive”.

As to `NC(=N[N+](=O)[O-])NCCC[C@H](N)C(=O)O`, the cytotoxicity call was “inactive”.

As for `CC1=NCCc2c1[nH]c1cc(O)ccc21.Cl.O.O`, the cytotoxicity call was “active”.

Consider `O=C(CCCN1CCC2(CC1)C(=O)N(Cc1cccc(F)c1)CN2c1ccccc1)c1ccc(F)cc1`, for which the cytotoxicity call was “active”.

`CC(C)NC(=O)C1=NO[C@]2(CCNC2)C1`: the cytotoxicity call was “inactive”.

With `[N-]=[N+]=Nc1ccc2[nH]ccc2c1`, the cytotoxicity call was “inactive”.

For `CCC(C(N)=O)N1CCCC1=O` (centres undefined), the cytotoxicity call was “inactive”.

Regarding `CO[C@H]1[C@H](O)[C@@H](O[C@H]2[C@@H](C)O[C@@H](O[C@H]3[C@H](C)O[C@H](O[C@H]4CC[C@@]5(C)[C@@H](CC[C@@]6(O)[C@@H]5C[C@@H](O)[C@]5(C)[C@]6(O)CC[C@@]5(O)[C@@H](C)O)C4)C[C@@H]3OC)C[C@H]2OC)O[C@@H](C)[C@H]1O`, the cytotoxicity call is “inactive”.

`CN(C)[C@@H](CN)c1cccc(C(F)(F)F)c1`: the cytotoxicity call is “inactive”.

Regarding `O=C1CC(=O)N(Cc2ccccc2)C(=O)N1`, the cytotoxicity call is “inactive”.

As for `COc1cc2c3cc1Oc1c(OC)c(OC)cc4c1[C@@H](Cc1cccc(c1)Oc1ccc(c(O)c1)C[C@@H]3N(C)CC2)N(C)CC4`, the cytotoxicity call is “inactive”.

`CC(C)c1ccc2c(c1O)CCC1C3=C(CCC21C)C(=O)OC3` (centres undefined): the cytotoxicity call is “inactive”.

`CCN1C[C@]2(C)CC[C@H](O)[C@@]34[C@@H]5C[C@H]6[C@H](O)[C@@H]5[C@](O)(C[C@@H]6OC)[C@](O)([C@@H](OC)[C@H]23)[C@@H]14`: the cytotoxicity call was “inactive”.

For the compound `CC(C)[C@@]1(NC(=O)[C@@H]2C[C@@H]3c4cccc5[nH]cc(c45)C[C@H]3N(C)C2)O[C@@]2(O)[C@@H]3CCCN3C(=O)[C@H](Cc3ccccc3)N2C1=O`, the cytotoxicity call was “inactive”.

As for `O=c1[nH]oc2c1CCNC2`, the cytotoxicity call is “inactive”.

For the compound `ClC(Cl)=C(c1ccc(Cl)cc1)c1ccc(Cl)cc1`, the cytotoxicity call is “inactive”.

On to `O=C1C=CC(=O)c2c(O)cccc21`, for which the cytotoxicity call was “active”.

On to `C=CCC1(O)CCC2C3CCC4=CC(=O)CCC4=C3C=CC21C` (centres undefined), for which the cytotoxicity call was “inactive”.

As for `CN1C[C@@H]2CNC[C@@H]2C1=O`, the cytotoxicity call is “inactive”.

Regarding `NC(=O)c1cc([N+](=O)[O-])cc([N+](=O)[O-])c1` [listing 1 of 2 here], the cytotoxicity call was “inactive”.

With `C[C@H](CO)N1C[C@H](C)[C@H](CN(C)C(=O)Oc2ccccc2)OCc2ccccc2-c2c(n(C)c3ccccc23)C1=O`, the cytotoxicity call was “inactive”.

With `OC1(c2cccnc2)CCNCC1`, the cytotoxicity call was “inactive”.

Turning to `O=C([C@H]1CCCO1)N1CCCN2CCC[C@H]2C1`, the cytotoxicity call was “inactive”.

Consider `CN1CCN(c2ccccc2CN)CC1`, for which the cytotoxicity call was “inactive”.

For the compound `S=C=NCc1ccccc1`, the cytotoxicity call was “active”.

In the case of `O=C1CC[C@@H]2NCC[C@H]2N1`, the cytotoxicity call is “inactive”.

Regarding `COC(=O)[C@H]1[C@H](CO)[C@H]2Cn3c(cccc3=O)[C@@H]1N2C(=O)C1CC1`, the cytotoxicity call was “inactive”.

For `CCC1CN2CCc3cc(OC)c(OC)cc3C2CC1CC1NCCc2cc(OC)c(OC)cc21.Cl.Cl` (centres undefined), the cytotoxicity call is “active”.

For `CC(=O)Nc1ccc(CCN)cc1`, the cytotoxicity call was “inactive”.

As for `C=CC=CCC1=C(C)C(OC(=O)C2C(C=C(C)C)C2(C)C)CC1=O` (centres undefined), the cytotoxicity call is “inactive”.

Consider `Cc1ccc2nc(CCN)[nH]c2c1`, for which the cytotoxicity call is “inactive”.

Regarding `N[C@@H](Cc1ccccc1)c1ccc2c(c1)OCCO2`, the cytotoxicity call was “inactive”.

Consider `Cc1ccc(OC(=O)N(C)C[C@H]2OCc3ccccc3-c3c(n(C)c4ccccc34)C(=O)N([C@H](C)CO)C[C@H]2C)cc1`, for which the cytotoxicity call was “inactive”.

On to `CNC(=O)[C@@H]1COC[C@@H]2CN(CC(C)C)C[C@@H]21`, for which the cytotoxicity call is “inactive”.

Turning to `C[C@@H]1O[C@@H](O[C@H]2CC[C@]3(C=O)[C@H]4CC[C@]5(C)[C@@H](C6=CC(=O)OC6)CC[C@]5(O)[C@@H]4CC[C@]3(O)C2)[C@H](O)[C@H](O)[C@H]1O`, the cytotoxicity call is “active”.

In the case of `CCn1cnc2c(Nc3cccc(Cl)c3)nc(N[C@@H]3CCCC[C@@H]3N)nc21`, the cytotoxicity call is “active”.

With `O=[N+]([O-])C(Br)(CO)CO` [listing 2 of 2 here], the cytotoxicity call was “active”.

In the case of `CC[n+]1c(-c2ccccc2)c2cc(N)ccc2c2ccc(N)cc21.[Br-]`, the cytotoxicity call was “active”.

Turning to `CCN1C(=O)/C(=C/c2ccc[nH]2)C(=O)NC1=S`, the cytotoxicity call was “inactive”.

As for `COC(=O)C[C@@H]1CC[C@@H]2NC[C@H](O)COC[C@H]2O1`, the cytotoxicity call was “inactive”.
